Potency estimated from few doses data for five molecules are collected here from publication PMC11062922 (Nature Chemical Biology, 2023).

Holding throughout (parameters): species or system human, MV4-11 + K-562 + COLO205 + SK-N-BE2 + OVCAR-8
One assay relates to CDC42BPA. The settings on record: read-out: apparent Kd; compound concentrations: 100 nM and 1000 nM (sheet 'Samples'), CATDS: 5.2351316008414299E-2; n = 1.
The next assay concerns CDC42BPB. The settings on record: read-out: apparent Kd; compound concentrations: 100 nM and 1000 nM (sheet 'Samples'), CATDS: 8.8336954775193793E-2; n = 1.
The next assay has as its system CDC42BPG. The note with it: read-out: apparent Kd; compound concentrations: 100 nM and 1000 nM (sheet 'Samples'), CATDS: 4.2033135949813498E-2; n = 1.
The test system of the next assay is CIT. The note with it: read-out: apparent Kd; compound concentrations: 100 nM and 1000 nM (sheet 'Samples'), CATDS: 4.1257824798939802E-2; n = 1.
The next assay relates to GSK3A. The note with it: read-out: apparent Kd, n = 1.
Another assay relates to GSK3B. The note with it: read-out: apparent Kd; compound concentrations: 100 nM and 1000 nM (sheet 'Samples'), CATDS: 5.7473079866645002E-2; n = 1.
The next assay concerns LATS1. The settings on record: read-out: apparent Kd; compound concentrations: 100 nM and 1000 nM (sheet 'Samples'), CATDS: 9.7617752181751005E-2; n = 1.
For a further assay, the system named is MELK. The settings on record: read-out: apparent Kd, n = 1.
The subject of another assay is PIM2. The note with it: read-out: apparent Kd; compound concentrations: 100 nM and 1000 nM (sheet 'Samples'), CATDS: 3.9305369436655899E-2; n = 1.
The test system of a further assay is PKN1. The settings on record: read-out: apparent Kd; compound concentrations: 100 nM and 1000 nM (sheet 'Samples'), CATDS: 5.10787631229489E-2; n = 1.
Another assay has as its system PKN2. The note with it: read-out: apparent Kd; compound concentrations: 100 nM and 1000 nM (sheet 'Samples'), CATDS: 0.10529576550344701; n = 1.
The test system of the next assay is PKN3. The settings on record: read-out: apparent Kd; compound concentrations: 100 nM and 1000 nM (sheet 'Samples'), CATDS: 7.5123616152450098E-2; n = 1.
The next assay concerns PRKCD. The note with it: read-out: apparent Kd; compound concentrations: 100 nM and 1000 nM (sheet 'Samples'), CATDS: 4.7600533204707897E-2; n = 1.
The next assay deals with PRKCI. The note with it: read-out: apparent Kd; compound concentrations: 100 nM and 1000 nM (sheet 'Samples'), CATDS: 3.9274053765020099E-2; n = 1.
The next assay relates to ROCK1. The settings on record: read-out: apparent Kd; compound concentrations: 100 nM and 1000 nM (sheet 'Samples'), CATDS: 0.30602984254096799; n = 1.
A further assay concerns ROCK2. The settings on record: read-out: apparent Kd; compound concentrations: 100 nM and 1000 nM (sheet 'Samples'), CATDS: 0.35552561268284599; n = 1.
In another assay the test system is RPS6KB1. The note with it: read-out: apparent Kd; compound concentrations: 100 nM and 1000 nM (sheet 'Samples'), CATDS: 4.4674945957763799E-2; n = 1.
For the next assay, the system named is CDK2. The settings on record: read-out: apparent Kd; compound concentrations:100 nM and 1000 nM (sheet 'Samples'); n = 1.
The subject of the next assay is CDKL5. The settings on record: read-out: apparent Kd, n = 1.
The test system of the next assay is FLT3. The settings on record: read-out: apparent Kd; compound concentrations:100 nM and 1000 nM (sheet 'Samples'); n = 1.
In the next assay the test system is CDK16. The settings on record: read-out: apparent Kd; compound concentrations:100 nM and 1000 nM (sheet 'Samples'); n = 1.
In another assay the test system is CDK17. The settings on record: read-out: apparent Kd; compound concentrations:100 nM and 1000 nM (sheet 'Samples'); n = 1.
Another assay deals with CDK6. The settings on record: read-out: apparent Kd; compound concentrations:100 nM and 1000 nM (sheet 'Samples'); n = 1.
For another assay, the system named is ICK. The note with it: read-out: apparent Kd; compound concentrations:100 nM and 1000 nM (sheet 'Samples'); n = 1.
A further assay has as its system NNT. The settings on record: read-out: apparent Kd; compound concentrations:100 nM and 1000 nM (sheet 'Samples'); n = 1.
Another assay deals with CDC7. The note with it: read-out: apparent Kd; compound concentrations: 100 nM and 1000 nM (sheet 'Samples'), CATDS: 9.1392533314382199E-2; n = 1.
The subject of another assay is CLK1. The note with it: read-out: apparent Kd; compound concentrations: 100 nM and 1000 nM (sheet 'Samples'), CATDS: 0.12211476464111; n = 1.
The next assay relates to CLK4. The note with it: read-out: apparent Kd, n = 1.
In a further assay the test system is CSNK2A1;CSNK2A3. The note with it: read-out: apparent Kd, n = 1.
Another assay concerns CSNK2A2. The note with it: read-out: apparent Kd, n = 1.
The next assay has as its system DYRK1A. The settings on record: read-out: apparent Kd; compound concentrations: 100 nM and 1000 nM (sheet 'Samples'), CATDS: 0.194548178255603; n = 1.
The next assay deals with MYLK3. The settings on record: read-out: apparent Kd; compound concentrations:100 nM and 1000 nM (sheet 'Samples'); n = 1.
In the next assay the test system is NUAK1. The settings on record: read-out: apparent Kd; compound concentrations:100 nM and 1000 nM (sheet 'Samples'); n = 1.
A further assay relates to PRKAG1. The settings on record: read-out: apparent Kd; compound concentrations:100 nM and 1000 nM (sheet 'Samples'); n = 1.
Where [1] appears, read: compound concentrations:100 nM and 1000 nM (sheet 'Samples').

Structures are written as SMILES. Like-named read-outs stand apart in the source and are kept apart here.

On to `NCc1ccc(-n2c(-c3nonc3N)nc3cnccc32)cc1` [SB-750140], for which the potency estimated from few doses is 660 nM in the assay with CDC42BPA; 173 nM in the assay on CDC42BPB; 1420 nM with CDC42BPG; 1530 nM in the assay with CIT; 339 nM in the assay on GSK3A (compound concentrations: 100 nM and 1000 nM (sheet 'Samples'), CATDS: 6.6590939053141299E-2); 502 nM in the assay with GSK3B. Besides, the potency estimated from few doses is 139 nM in the assay on LATS1; 1800 nM with MELK (compound concentrations: 100 nM and 1000 nM (sheet 'Samples'), CATDS: 3.9798752380349897E-2); 1910 nM in the assay on PIM2; 712 nM in the assay with PKN1; 118 nM in the assay on PKN2; 252 nM in the assay with PKN3. Also, the potency estimated from few doses with PRKCD is 895 nM; with PRKCI, 1910 nM; in the assay on ROCK1, 16.3 nM; in the assay with ROCK2, 12.9 nM; in the assay on RPS6KB1, 1120 nM.

As for `O=C(Nc1n[nH]c2cc(-c3ccoc3)ccc12)C1CC1` [SB-738481], the potency estimated from few doses was 1470 nM in the assay on CDK2, 1100 nM in the assay with CDKL5 (setting [1]) and 884 nM in the assay with FLT3.

Take `CS(=O)(=O)N1CCC(Nc2ncc(C(=O)c3c(F)cccc3F)c(N)n2)CC1` [RO4930481-000]: the potency estimated from few doses in the assay with CDK16 was 1350 nM; in the assay on CDK17 it was 1470 nM; in the assay on CDK2 it was 1000 nM; in the assay with CDK6 it was 1750 nM; in the assay on ICK it was 1260 nM; in the assay with NNT, 1110 nM.

As to `O=C1N=C(N[C@@H]2C[C@H]2c2ccccc2)S/C1=C\c1ccc2ncccc2c1` [RO4915610-000], the potency estimated from few doses was 1800 nM in the assay on CDC7; 1130 nM in the assay with CDKL5 (compound concentrations: 100 nM and 1000 nM (sheet 'Samples'), CATDS: 0.100532719571443); 542 nM in the assay with CLK1; 671 nM in the assay with CLK4 (compound concentrations: 100 nM and 1000 nM (sheet 'Samples'), CATDS: 0.114770368167016); 61.5 nM with CSNK2A1;CSNK2A3 (compound concentrations: 100 nM and 1000 nM (sheet 'Samples'), CATDS: 0.31191577539645199); 51.1 nM in the assay with CSNK2A2 (compound concentrations: 100 nM and 1000 nM (sheet 'Samples'), CATDS: 0.34928398987599801). In addition, the potency estimated from few doses with DYRK1A is 154 nM.

In the case of `NS(=O)(=O)c1ccc(N/N=C2\C(=O)Nc3ccc(C(=O)NCCc4c[nH]cn4)cc32)cc1` [GW300660X], the potency estimated from few doses in the assay on CDK16 is 1010 nM; in the assay with CLK4 (setting [1]), 1230 nM; in the assay on CSNK2A1;CSNK2A3 (setting [1]) it was 2310 nM; in the assay on CSNK2A2 (setting [1]), 1970 nM; with GSK3A (setting [1]) it was 1220 nM; in the assay with MELK (setting [1]), 2180 nM. The potency estimated from few doses was 735 nM in the assay on MYLK3, 1450 nM in the assay on NUAK1 and 1480 nM in the assay with PRKAG1.
